KKLEB tox: CF airway cell cytotoxicity counter-screen; KKLEB CF airway cells viability, ATPlite luminescence, overnight; hits give low values; cells stimulated with P. aeruginosa culture filtrate; activity change (cytotoxicity), % at 5 µM; hit rate 0.36% among 360,000; AID 602141;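 active = corrected activity change at or below -50% at 5 µM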
Mdm2 MdmX PPI: disrupts the human Mdm2-MdmX interaction; inhibition, % at 8 µM; SaOS-2 split-luciferase Mdm2/MdmX complementation, luminescence; hit rate 3% among 330,000; O15151+Q00987;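 active = inhibition of at least 50% at 8 µM in the primary screen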
Target sequence (O15151 whole entry, looked up): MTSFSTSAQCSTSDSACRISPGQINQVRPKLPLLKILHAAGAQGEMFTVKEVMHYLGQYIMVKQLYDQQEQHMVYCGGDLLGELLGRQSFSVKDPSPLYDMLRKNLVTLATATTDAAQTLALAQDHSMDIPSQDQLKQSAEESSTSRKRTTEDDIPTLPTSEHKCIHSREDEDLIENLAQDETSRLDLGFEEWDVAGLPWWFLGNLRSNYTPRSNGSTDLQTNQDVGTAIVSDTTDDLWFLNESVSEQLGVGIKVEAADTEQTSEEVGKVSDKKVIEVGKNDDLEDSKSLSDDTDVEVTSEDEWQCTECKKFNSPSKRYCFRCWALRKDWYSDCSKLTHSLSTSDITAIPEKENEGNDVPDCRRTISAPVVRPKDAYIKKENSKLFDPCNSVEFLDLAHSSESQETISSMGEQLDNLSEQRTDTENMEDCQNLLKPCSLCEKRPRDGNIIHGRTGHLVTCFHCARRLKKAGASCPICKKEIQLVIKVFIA
Target sequence (Q00987 whole entry, looked up): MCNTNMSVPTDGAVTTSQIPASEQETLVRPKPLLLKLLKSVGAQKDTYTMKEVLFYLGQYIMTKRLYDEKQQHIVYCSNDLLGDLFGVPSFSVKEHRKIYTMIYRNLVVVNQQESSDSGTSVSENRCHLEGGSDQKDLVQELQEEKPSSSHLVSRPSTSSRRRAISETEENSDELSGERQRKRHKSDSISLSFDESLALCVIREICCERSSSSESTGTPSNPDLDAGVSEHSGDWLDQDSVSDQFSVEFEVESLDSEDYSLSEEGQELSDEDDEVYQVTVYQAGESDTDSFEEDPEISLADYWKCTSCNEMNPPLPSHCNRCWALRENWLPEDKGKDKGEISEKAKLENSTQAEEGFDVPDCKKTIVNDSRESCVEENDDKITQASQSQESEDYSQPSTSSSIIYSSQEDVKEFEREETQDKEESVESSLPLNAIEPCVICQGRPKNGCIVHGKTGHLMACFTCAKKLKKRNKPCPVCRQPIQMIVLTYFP
HIF-2a block: inhibitors of HIF-2a | 786-0 RCC cells HIF-2a reporter, luciferase luminescence, overnight | inhibition, % at 18.8 µM | hit rate 0.72% among 360,000 | AID 624352;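 active = inhibition of the luminescence signal of 40% or more relative to plate controls, in a single-dose primary screen at 18.75 µM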
Peg3 prom inh: reduces Peg3 promoter-driven luciferase expression in HeLa; HeLa PEG-Prom luciferase reporter, luminescence, overnight; inhibition, % at 20 µM; hit rate 1.7% among 360,000;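 active = inhibition of at least 50% at 20 µM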
CF NFkB block: blocks PAF-induced NF-kB reporter in cystic fibrosis cells. inhibition, % at 5 µM. KKLEB NF-kB-GFP reporter, GFP fluorescence overnight. hit rate 0.86% among 360,000;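 active = at least 50% inhibition at 5 µM, scaled per plate between neutral and stimulator controls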;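 also: PAF is a Pseudomonas aeruginosa culture filtrate used as stimulus; plate controls were PAF-stimulated DMSO wells for no effect and unstimulated DMSO wells for full effect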
ABHD5-PLIN5 inh: ABHD5-PLIN5 protein interaction inhibition. inhibition, % at 4 µM. AID 602281. hit rate 0.78% among 360,000. Split G. princeps luciferase complementation, luminescence, 4 h. Q00G26+Q8WTS1;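 active = inhibition above the mean inhibition across every tested compound plus 3 SD, cut at about 22% in these data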;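 also: 0% = DMSO only wells and the 100% control is not disclosed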
Mdm2 MdmX conf: human Mdm2/MdmX binding inhibition, confirmed. inhibition, % at 8 µM. AID 489028. shares compounds with Mdm2 MdmX PPI. luminescent assay. hit rate 55% among 10,000; in the data active = inhibition above about 40%
FLuc counter: full-length luciferase inhibition in Mdm2/MdmX counter-screen. shares compounds with Mdm2 MdmX PPI. SaOS-2 full-length luciferase counterscreen, luminescence. inhibition, % at 8 µM. hit rate 77% among 6,200. AID 504607;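 active = mean inhibition at 8 µM reaching about 37%, which flags the compound as non-specific, limit read from the data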;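 also: p53-null SaOS-2 cells with luciferase driven by a doxycycline-inducible promoter; compound on cells about two nights before reading with doxycycline added after day one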
Numbers without * were called inactive; . = not tested or not shown. Hits are enriched below; roughly 4.6% of the tested compounds scored in any of these assays.

SMILES | KKLEB tox | Mdm2 MdmX PPI | HIF-2a block | Peg3 prom inh | CF NFkB block | ABHD5-PLIN5 inh | Mdm2 MdmX conf | FLuc counter
CCN(CC)S(=O)(=O)c1cc(OC)ccc1N=Nc1ccc(O)c2ncccc12 | -20 | 74* | 11 | 42 | 19 | 20 | 73* | 36
COc1cccc(-c2ccc(C#N)c(OC(=O)c3ccc(Cl)cc3)n2)c1 | 0 | -1 | 16 | 6 | 2 | 6 | . | .
CN1CCN(CCCNC(=O)c2cc3c(=O)n(C)c4ccccc4c3s2)CC1 | -7 | 54* | -22 | -26 | -31 | 1 | 32 | .
O=C(O)/C=C/C(=O)Nc1nc(-c2ccc3ccccc3c2)cs1 | -1 | 11 | 17 | 4 | -9 | -1 | . | .
Cc1ccc2nc(/C(C#N)=C\c3ccc(Oc4ccc([N+](=O)[O-])cn4)cc3)[nH]c2c1 | -9 | . | -35 | 19 | -15 | 6 | . | .
CN1CCN(C(c2ccccn2)c2cc(Cl)c3cccnc3c2O)CC1 (stereo not drawn) | -32 | 49 | 20 | 16 | 22 | 10 | . | .
CCOC(=O)C(C(=O)OCC)c1cc(Br)c2noc3c2c1C(=O)c1ccccc1-3 | -38 | 100* | 35 | 113* | 75* | 1 | 95* | 1
O=C(c1ccco1)N1CCN(Cc2cc(=O)c(OCc3c(F)cccc3Cl)co2)CC1 | -4 | 11 | 4 | 11 | 11 | -5 | . | .
Brc1ccc(Sc2cnc3ccccc3n2)cc1 | 5 | -6 | -145 | -195 | -1 | -7 | . | .
O=C(N/N=C/c1cccs1)c1cccc(NC(=O)c2ccc(Cl)cc2)c1 | . | 57* | . | . | . | . | 3 | .
Cc1ccc2nsnc2c1S(=O)(=O)N(Cc1ccco1)Cc1cc2cccc(C)c2[nH]c1=O | -5 | 35 | 10 | 43 | 21 | -7 | . | .
O=C(NCCc1ccc(Cl)cc1)C1CCC(CNc2nc(=S)[nH]c3ccccc23)CC1 (stereo not drawn) | -11 | 67* | 35 | 31 | 8 | 4 | 35 | 61*
COc1ccc(/C=N/NC(=O)C(=O)/C=C2\NC3(CCCC3)Cc3ccccc32)cc1 | -5 | 19 | 9 | 31 | 3 | 6 | . | .
Cc1cccc(Oc2nc3ccccn3c(=O)c2/C=C(\C#N)C(=O)NC2CCS(=O)(=O)C2)c1 (stereo not drawn) | -5 | 29 | 9 | 11 | 16 | 9 | . | .
COc1cc(C#Cc2c(-c3cncn3C)n(C)c3ccc(-c4ccc(OC)c(OC)c4)cc23)cc(OC)c1 | -8 | 52* | -2 | 10 | 23 | 15 | 23 | .
COc1ccc(-c2nc(N)nc(C)c2Oc2ccccc2Br)c(O)c1 | -3 | 67* | 17 | 29 | 2 | -6 | 65* | 53*
COc1ccc(-n2c(O)c(C=Nc3ccccc3)c3ccccc3c2=O)cc1OC | 7 | 80* | 3 | 5 | -11 | -2 | 11 | .
CC(C)C[C@@]12C(=O)N(c3ccc(Br)cc3)C(=O)N1[C@H](c1ccc(Br)cc1)[C@@H]1C(=O)N(C(C)(C)C)C(=O)[C@@H]12 | -5 | 60* | 8 | 8 | 6 | -9 | 70* | 52*
Cc1ccc(-n2c(C)cc(C3=NNC(=NC4CC4)SC3)c2C)cc1C | 0 | 69* | -21 | -68 | 11 | -3 | 50* | 120*
Cc1nc2nc(C)c(CCC(=O)O)c(C)n2n1 | 2 | 24 | -4 | 11 | -5 | 7 | . | .
CC(=O)OCCn1c([N+](=O)[O-])cnc1C=[N+]([O-])C1CCCCC1 | -17 | . | 6 | 5 | 22 | -2 | . | .
COC(=O)C1=C(C)N(CCc2ccccc2)C(=O)C1(NS(=O)(=O)c1ccc(NC(C)=O)cc1)C(F)(F)F (stereo not drawn) | 6 | 65* | 10 | 5 | 0 | -6 | 32 | 59*
CC(NC(=O)CN1C(=O)NC2(CCCC2)C1=O)c1ccc(Cl)cc1Cl (stereo not drawn) | 7 | 9 | -6 | 5 | 7 | 1 | . | .
COc1ccc(OC)c(NS(=O)(=O)c2ccc(N3CCCC3=O)cc2)c1 | -10 | 72* | 13 | 9 | 21 | 8 | 57* | 83*
COc1ccc(-c2cc(C#N)nc(NN)n2)cc1 | 15 | 10 | 15 | 13 | -9 | -1 | . | .
SMILES | KKLEB tox | Mdm2 MdmX PPI | HIF-2a block | Peg3 prom inh | CF NFkB block | ABHD5-PLIN5 inh | Mdm2 MdmX conf | FLuc counter
CCOC(=O)c1ccc(NC(=O)COc2ccccc2CNCCc2ccccc2)cc1 | -18 | 63* | -8 | 98* | 18 | 11 | 16 | .
CC(C)NC(=O)C1(C)CSCC(=O)N1CCOc1ccccc1 (stereo not drawn) | . | . | 5 | . | . | -7 | . | .
O=C1CC(/C=C/c2ccccn2)=Nc2ccccc2N1 | 16 | 20 | -75 | -28 | 23 | 8 | . | .
CC(C)C[C@@]12C(=O)N(c3cccc(Cl)c3)C(=O)N1[C@H](c1ccc(Br)cc1)[C@@H]1C(=O)N(C(C)(C)C)C(=O)[C@@H]12 | -10 | 50* | 0 | 12 | 3 | -8 | 46* | 69*
O=[N+]([O-])c1ccc(Nc2nc(N/N=C/c3cccc(F)c3)nc(N3CCCC3)n2)cc1 | -4 | 43 | 14 | 28 | 2 | -2 | . | .
COc1cc(NC(=O)c2cc(-c3ccccc3Cl)on2)cc(OC)c1OC | 6 | 65* | -59 | 18 | -8 | -7 | 54* | 52*
CCOc1ccccc1CNCC1CCCO1 (stereo not drawn) | 14 | -1 | 16 | -4 | -10 | 3 | . | .
O=C(O)c1ccc(C2NCC(c3ccccc3Cl)c3c2[nH]c2ccccc32)cc1 (stereo not drawn) | 19 | 3 | 14 | 4 | -18 | 3 | . | .
COc1ccc(C(=O)C/C(=C\C(=O)c2ccc(C)cc2)c2ccccc2)cc1 | -23 | 86* | -31 | 39 | 24 | -1 | 84* | 24
CCc1ccc(NC(=O)C(CC)Sc2nc3cc4c(cc3c(=O)n2Cc2ccco2)OCO4)cc1 (stereo not drawn) | -63* | 81* | 0 | 30 | 48 | -1 | 9 | .
Cc1c(CCOC(=O)C2C3CC4CC(C3)CC2C4)sc[n+]1CC(=O)c1ccc(Br)cc1 (stereo not drawn) | 2 | 67* | 32 | 101* | 10 | 14 | 16 | .
COc1ccc2sc(-c3ccc(N(C)C)cc3)c(C#CC(C)(C)O)c2c1 | 1 | 26 | -45 | -42 | 2 | -16 | . | .
N#CCCN(C(=O)COC(=O)c1cc2ccccc2oc1=O)c1ccccc1 | 21 | -4 | 4 | -6 | -9 | 10 | . | .
COc1cc(C#Cc2c(-c3cncn3C)n(C)c3ccc(Br)cc23)cc(OC)c1 | -7 | 75* | 5 | 34 | -2 | 10 | -3 | .
O=C(N/N=C(\c1ccccc1)c1cccnc1)c1cccc(F)c1 | 11 | 99* | 3 | 53* | -23 | -3 | 80* | 33
CCCc1nc2c3ccccc3ccn2c1Cc1ccccc1 | -8 | . | -222 | -275 | -42 | 3 | . | .

Compound activity from PubChem BioAssay.
